Experiment [1] concerns the target Tyrosine-protein kinase receptor UFO (Homo sapiens) (UniProt P30530). The note with it: at 1 µM.
For experiment [2], the target named is Tyrosine-protein kinase Blk (Homo sapiens) (UniProt P51451). Conditions: at 0.1 µM.
For experiment [3] the target is unchanged. The note with it: at 1 µM.
Experiment [4] concerns the target T1, Cytoplasmic tyrosine-protein kinase BMX (Homo sapiens) (UniProt P51813).
T1 sequence (whole entry): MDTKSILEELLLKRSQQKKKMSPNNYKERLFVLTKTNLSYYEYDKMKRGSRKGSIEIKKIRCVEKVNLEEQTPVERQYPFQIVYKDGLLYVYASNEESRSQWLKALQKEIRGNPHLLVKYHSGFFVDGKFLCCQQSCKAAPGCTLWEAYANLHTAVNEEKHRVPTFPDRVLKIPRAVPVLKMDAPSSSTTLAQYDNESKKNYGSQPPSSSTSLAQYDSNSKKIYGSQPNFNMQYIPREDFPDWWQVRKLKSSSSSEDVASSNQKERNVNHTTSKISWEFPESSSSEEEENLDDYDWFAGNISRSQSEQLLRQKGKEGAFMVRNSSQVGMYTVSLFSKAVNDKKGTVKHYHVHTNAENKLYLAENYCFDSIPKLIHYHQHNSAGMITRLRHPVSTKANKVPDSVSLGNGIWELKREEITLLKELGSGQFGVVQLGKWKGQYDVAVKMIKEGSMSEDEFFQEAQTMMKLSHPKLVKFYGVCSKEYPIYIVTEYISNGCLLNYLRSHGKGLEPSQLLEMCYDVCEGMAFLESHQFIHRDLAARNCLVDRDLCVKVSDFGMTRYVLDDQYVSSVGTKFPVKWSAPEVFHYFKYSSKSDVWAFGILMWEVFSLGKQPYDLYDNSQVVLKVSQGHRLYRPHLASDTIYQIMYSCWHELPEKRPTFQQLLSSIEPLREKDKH
Conditions: at 0.1 µM.

Experiment [5] addresses T1, Cytoplasmic tyrosine-protein kinase BMX (Homo sapiens). Conditions: at 1 µM.
For experiment [6], the target named is Protein-tyrosine kinase 6 (Homo sapiens) (UniProt Q13882). Conditions: at 0.1 µM.
Experiment [7] shares this target. The note with it: at 1 µM.
Experiment [8] has as its target Tyrosine-protein kinase BTK (Homo sapiens) (UniProt Q06187). The note with it: at 0.1 µM.
The target is the same in experiment [9]. The note with it: at 1 µM.
For experiment [10], the target named is Tyrosine-protein kinase CSK (Homo sapiens) (UniProt P41240). Conditions: at 0.1 µM.
For experiment [11] the target is unchanged. The note with it: at 1 µM.
In experiment [12] the target is T2, Discoidin domain-containing receptor 2 (Homo sapiens) (UniProt Q16832).
T2 sequence (whole entry): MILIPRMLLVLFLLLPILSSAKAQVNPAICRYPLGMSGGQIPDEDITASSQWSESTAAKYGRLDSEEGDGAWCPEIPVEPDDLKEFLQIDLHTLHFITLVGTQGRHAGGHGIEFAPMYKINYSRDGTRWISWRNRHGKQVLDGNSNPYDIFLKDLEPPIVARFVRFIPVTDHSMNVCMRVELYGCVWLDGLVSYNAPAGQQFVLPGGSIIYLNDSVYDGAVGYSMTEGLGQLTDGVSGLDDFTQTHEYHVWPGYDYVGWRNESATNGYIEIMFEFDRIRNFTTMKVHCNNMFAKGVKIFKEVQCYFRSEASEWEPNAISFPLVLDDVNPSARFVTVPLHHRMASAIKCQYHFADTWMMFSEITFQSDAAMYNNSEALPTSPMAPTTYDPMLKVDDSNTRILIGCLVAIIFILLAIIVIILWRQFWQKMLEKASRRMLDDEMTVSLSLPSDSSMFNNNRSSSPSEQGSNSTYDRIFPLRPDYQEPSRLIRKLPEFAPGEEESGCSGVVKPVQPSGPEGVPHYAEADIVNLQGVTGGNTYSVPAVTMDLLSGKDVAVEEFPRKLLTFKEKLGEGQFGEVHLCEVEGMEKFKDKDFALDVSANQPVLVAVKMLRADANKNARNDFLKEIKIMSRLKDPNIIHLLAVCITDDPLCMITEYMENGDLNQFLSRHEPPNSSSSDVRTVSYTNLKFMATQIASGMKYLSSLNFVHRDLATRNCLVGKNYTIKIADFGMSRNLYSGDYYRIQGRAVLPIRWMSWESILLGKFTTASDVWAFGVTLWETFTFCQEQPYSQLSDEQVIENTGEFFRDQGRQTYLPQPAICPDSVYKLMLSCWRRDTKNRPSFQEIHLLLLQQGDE
The note with it: at 0.1 µM.

For experiment [13], the target named is T2, Discoidin domain-containing receptor 2 (Homo sapiens). The note with it: at 1 µM.
In experiment [14] the target is Epidermal growth factor receptor (Homo sapiens) (UniProt P00533). Conditions: at 0.1 µM.
For experiment [15] the target is unchanged. The note with it: at 1 µM.
The subject of experiment [16] is Epidermal growth factor receptor (Homo sapiens), P00533 [L858R]. The note with it: at 0.1 µM.
For experiment [17] the test system is unchanged. The note with it: at 1 µM.
The subject of experiment [18] is Epidermal growth factor receptor (Homo sapiens), P00533 [L861Q]. Conditions: at 0.1 µM.
The test system is the same in experiment [19]. Conditions: at 1 µM.
Experiment [20] deals with Epidermal growth factor receptor (Homo sapiens), P00533 [T790M]. The note with it: at 0.1 µM.

Each structure is given as a SMILES string.

Six compounds from ChEMBL document CHEMBL1961873, “Compounds: GSK PKIS; Assays: Nanosyn kinase panel” (2012) can be followed below.

Tyrosine-protein kinase CSK (Homo sapiens), sequence (P41240 2-450 limits assumed): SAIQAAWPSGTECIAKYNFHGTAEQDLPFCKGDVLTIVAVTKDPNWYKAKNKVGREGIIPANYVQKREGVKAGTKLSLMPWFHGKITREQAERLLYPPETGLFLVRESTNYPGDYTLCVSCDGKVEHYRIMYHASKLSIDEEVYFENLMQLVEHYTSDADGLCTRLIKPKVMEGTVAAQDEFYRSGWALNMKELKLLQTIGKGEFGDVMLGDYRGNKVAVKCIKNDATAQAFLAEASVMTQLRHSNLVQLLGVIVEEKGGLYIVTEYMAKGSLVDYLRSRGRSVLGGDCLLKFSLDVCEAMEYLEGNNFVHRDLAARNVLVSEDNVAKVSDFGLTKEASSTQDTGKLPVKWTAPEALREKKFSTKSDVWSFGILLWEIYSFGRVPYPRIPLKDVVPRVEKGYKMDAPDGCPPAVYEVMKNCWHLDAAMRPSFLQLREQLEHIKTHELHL
Tyrosine-protein kinase receptor UFO (Homo sapiens), sequence (P30530 whole entry): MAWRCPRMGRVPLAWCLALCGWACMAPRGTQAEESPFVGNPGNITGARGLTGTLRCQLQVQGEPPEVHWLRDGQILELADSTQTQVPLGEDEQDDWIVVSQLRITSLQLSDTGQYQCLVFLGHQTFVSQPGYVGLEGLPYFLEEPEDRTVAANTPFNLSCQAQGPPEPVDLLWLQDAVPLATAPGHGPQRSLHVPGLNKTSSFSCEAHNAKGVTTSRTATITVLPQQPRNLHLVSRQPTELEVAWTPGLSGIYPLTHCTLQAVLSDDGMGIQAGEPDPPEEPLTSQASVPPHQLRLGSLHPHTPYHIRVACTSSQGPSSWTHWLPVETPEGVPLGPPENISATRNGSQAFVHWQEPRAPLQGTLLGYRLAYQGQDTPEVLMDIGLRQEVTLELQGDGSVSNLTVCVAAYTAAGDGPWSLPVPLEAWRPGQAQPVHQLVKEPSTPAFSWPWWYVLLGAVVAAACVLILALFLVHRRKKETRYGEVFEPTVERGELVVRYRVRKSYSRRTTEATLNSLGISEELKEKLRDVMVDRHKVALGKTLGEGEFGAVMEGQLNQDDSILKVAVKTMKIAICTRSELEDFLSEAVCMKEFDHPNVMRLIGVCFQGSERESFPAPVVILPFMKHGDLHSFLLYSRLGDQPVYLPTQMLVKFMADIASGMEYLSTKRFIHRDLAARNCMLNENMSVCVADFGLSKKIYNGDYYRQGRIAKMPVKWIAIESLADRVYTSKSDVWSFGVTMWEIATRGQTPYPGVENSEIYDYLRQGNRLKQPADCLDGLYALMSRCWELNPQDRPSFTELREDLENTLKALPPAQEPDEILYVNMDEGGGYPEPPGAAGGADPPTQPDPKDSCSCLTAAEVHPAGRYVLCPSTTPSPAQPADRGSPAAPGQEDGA
Protein-tyrosine kinase 6 (Homo sapiens), sequence (Q13882 whole entry, looked up): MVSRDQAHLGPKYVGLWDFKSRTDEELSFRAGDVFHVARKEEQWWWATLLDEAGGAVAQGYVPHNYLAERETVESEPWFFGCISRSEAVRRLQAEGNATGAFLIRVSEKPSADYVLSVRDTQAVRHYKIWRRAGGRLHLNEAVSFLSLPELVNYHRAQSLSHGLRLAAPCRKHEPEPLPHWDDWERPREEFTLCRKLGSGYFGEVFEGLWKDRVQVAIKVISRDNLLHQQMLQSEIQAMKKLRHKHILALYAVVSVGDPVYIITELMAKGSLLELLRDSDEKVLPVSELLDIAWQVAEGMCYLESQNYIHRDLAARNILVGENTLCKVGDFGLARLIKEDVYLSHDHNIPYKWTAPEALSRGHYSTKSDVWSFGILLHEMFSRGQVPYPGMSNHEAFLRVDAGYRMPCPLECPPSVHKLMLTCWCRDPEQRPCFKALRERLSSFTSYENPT
Epidermal growth factor receptor (Homo sapiens), sequence (P00533 whole entry): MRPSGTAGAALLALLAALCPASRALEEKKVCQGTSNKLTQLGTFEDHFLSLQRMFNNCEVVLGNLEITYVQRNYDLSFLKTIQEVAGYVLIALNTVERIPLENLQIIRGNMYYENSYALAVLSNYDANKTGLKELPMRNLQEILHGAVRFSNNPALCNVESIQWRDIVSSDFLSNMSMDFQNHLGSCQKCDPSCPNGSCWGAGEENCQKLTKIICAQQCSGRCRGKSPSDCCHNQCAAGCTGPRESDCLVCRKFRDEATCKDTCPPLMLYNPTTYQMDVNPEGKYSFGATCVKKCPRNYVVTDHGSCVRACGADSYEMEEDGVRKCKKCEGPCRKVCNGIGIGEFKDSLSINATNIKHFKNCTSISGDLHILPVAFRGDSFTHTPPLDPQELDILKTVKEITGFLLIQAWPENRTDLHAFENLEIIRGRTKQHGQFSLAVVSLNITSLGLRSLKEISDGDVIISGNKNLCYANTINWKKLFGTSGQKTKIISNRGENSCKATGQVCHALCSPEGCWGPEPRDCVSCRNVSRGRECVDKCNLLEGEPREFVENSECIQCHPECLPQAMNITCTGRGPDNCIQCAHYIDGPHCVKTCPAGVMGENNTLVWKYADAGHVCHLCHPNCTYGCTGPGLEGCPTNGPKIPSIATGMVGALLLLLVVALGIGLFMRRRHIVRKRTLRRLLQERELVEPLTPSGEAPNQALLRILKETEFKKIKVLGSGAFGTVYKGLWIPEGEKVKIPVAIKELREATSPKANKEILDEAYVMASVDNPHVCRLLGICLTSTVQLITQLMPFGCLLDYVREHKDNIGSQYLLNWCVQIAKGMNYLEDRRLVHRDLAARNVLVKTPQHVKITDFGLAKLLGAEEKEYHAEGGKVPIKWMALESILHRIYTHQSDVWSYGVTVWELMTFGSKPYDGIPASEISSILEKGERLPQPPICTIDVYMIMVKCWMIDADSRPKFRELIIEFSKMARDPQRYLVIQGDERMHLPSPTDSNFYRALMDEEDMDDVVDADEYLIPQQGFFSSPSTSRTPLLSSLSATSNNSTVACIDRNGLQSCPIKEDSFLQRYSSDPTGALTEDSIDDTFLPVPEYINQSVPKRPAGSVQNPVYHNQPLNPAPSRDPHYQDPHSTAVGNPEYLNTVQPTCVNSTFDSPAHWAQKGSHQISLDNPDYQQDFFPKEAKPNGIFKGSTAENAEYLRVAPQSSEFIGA
Tyrosine-protein kinase BTK (Homo sapiens), sequence (Q06187 whole entry): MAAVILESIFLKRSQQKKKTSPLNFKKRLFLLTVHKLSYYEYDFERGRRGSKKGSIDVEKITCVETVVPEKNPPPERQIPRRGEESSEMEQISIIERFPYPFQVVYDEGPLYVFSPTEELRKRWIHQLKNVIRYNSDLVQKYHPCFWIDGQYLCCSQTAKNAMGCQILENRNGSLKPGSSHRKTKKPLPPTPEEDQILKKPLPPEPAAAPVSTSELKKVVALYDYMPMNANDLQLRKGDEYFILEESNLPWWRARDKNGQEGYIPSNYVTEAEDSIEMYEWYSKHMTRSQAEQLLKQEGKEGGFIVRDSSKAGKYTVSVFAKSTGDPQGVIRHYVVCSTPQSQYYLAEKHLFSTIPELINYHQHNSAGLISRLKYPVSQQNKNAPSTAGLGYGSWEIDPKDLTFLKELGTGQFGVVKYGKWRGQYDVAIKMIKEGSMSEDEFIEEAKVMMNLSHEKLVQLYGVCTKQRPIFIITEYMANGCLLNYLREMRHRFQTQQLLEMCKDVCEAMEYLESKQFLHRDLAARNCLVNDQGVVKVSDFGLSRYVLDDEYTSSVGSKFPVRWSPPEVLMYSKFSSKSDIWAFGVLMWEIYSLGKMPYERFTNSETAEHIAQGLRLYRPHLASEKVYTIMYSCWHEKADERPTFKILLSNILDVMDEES
Tyrosine-protein kinase Blk (Homo sapiens), sequence (P51451 2-505 limits assumed): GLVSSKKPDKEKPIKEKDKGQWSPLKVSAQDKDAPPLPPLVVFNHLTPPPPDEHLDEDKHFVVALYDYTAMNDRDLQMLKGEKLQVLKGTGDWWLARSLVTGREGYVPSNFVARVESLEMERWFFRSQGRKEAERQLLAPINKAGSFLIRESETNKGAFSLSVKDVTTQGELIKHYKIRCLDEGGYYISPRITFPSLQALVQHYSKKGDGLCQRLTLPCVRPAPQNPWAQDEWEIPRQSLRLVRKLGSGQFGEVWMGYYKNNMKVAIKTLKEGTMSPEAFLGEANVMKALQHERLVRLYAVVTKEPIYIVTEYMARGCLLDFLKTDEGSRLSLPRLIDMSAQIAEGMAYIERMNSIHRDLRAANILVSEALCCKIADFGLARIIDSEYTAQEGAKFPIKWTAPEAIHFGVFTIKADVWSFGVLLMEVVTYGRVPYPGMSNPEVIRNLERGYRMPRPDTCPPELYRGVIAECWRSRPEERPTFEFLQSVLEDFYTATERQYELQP

Regarding `O=C(Nc1n[nH]c2cc(-c3ccc(F)cc3)ccc12)C1CC1`, the inhibition – broadly, the drop in the measured response relative to a control, in per cent – was -2.92% in experiment [1]; 1.55% in experiment [2]; 7.03% in experiment [3]; 0.57% in [4]; 5.89% in [5]; 3.22% in experiment [6]. In addition, the inhibition in experiment [7] was 2.76%; in experiment [8], -1.4%; in experiment [9] it was -0.88%; in [10] it was 3.39%; in experiment [11], 5.61%; in experiment [12], 2.28%. Further, the inhibition is 1.71% in experiment [13]; -1.79% in experiment [14]; 4.27% in [15]; 0.24% in [16]; 4.19% in experiment [17]; 1.33% in [18]. Besides, the inhibition in experiment [19] worked out at 2.33%; in experiment [20], 1.54%.
For `COc1cc(Nc2nccc(Nc3ccc4c(C)n[nH]c4c3)n2)cc(OC)c1OC`, the inhibition in experiment [1] worked out at 1.16%; in experiment [2] it was 12.7%; in [3], 69.3%; in [4], 17.5%; in experiment [5], 64.8%; in experiment [6] it was 11.1%. In addition, the inhibition in experiment [7] is 55.4%; in experiment [8], 7.82%; in [9], 34.9%; in experiment [10], 21%; in experiment [11], 67.9%; in [12], 9.87%. In addition, the inhibition came out at 43.1% in experiment [13]; 8% in experiment [14]; 22.2% in experiment [15]; 3.36% in experiment [16]; 29.9% in [17]; 2.9% in [18]. The inhibition in experiment [19] was 15.6%; in [20], 1.4%.
With `CC(=O)Nc1cccc(C#Cc2cncnc2Nc2ccc(OCc3cccc(F)c3)c(Cl)c2)c1`, the inhibition in experiment [1] turned out to be 1.6%; in experiment [2], 2.4%; in experiment [3], 1.37%; in experiment [4] it was 0.73%; in experiment [5] it was 4.15%; in experiment [6], 1.35%. In addition, the inhibition in experiment [7] was 1.55%; in [8], 2.74%; in experiment [9], 5.12%; in experiment [10], 5.08%; in [11], -1.85%; in experiment [12], 4.51%. Further, in experiment [13], the inhibition came to 7.91%.
As to `NS(=O)(=O)c1ccc(N/N=C2\C(=O)Nc3ccc4ncccc4c32)cc1`, the inhibition was 36.8% in experiment [1]; 8.45% in [2]; 60% in [3]; 6.88% in [4]; 25.3% in experiment [5]; 5.86% in [6]. Besides, the inhibition in experiment [7] was determined as 31.9%; in experiment [8], 1.8%; in [9] it was 13%; in [10], 1.66%; in [11], 9.03%; in [12], 0.92%. Further, the inhibition in experiment [13] was found to be 6.09%; in experiment [14], 0.87%; in [15] it was 6.7%; in experiment [16], 1.35%; in [17], 2.75%; in experiment [18], 1.5%. Also, the inhibition in experiment [19] is -1.33%; in experiment [20], 1.15%.
Take `CCn1c(-c2nonc2N)nc2ccccc21`: the inhibition in experiment [1] was 0.96%; in experiment [2] it was 1.38%; in experiment [3], 3.02%; in [4], -0.5%; in experiment [5], 3.8%; in experiment [6] it was 4.51%. Besides, the inhibition in [7] was 3.44%; in experiment [8], 1.6%; in experiment [9], 2.63%; in experiment [10] it was 2.25%; in [11], -0.41%; in experiment [12], 1.73%. Moreover, the inhibition in [13] stood at 2.19%; in [14], 2.08%; in experiment [15] it was 1.93%; in experiment [16], 3.02%; in experiment [17] it was 0.86%; in experiment [18], 1.96%. Further, the inhibition in experiment [19] was 0.53%; in experiment [20], -0.1%.
`CC(C)(CO)CNC(=O)c1ccc2c(c1)/C(=N/Nc1ccc(S(N)(=O)=O)cc1)C(=O)N2`: the inhibition in experiment [1] is 6.57%; in experiment [2], -0.9%; in experiment [3], 10.8%; in experiment [4], -1.83%; in experiment [5] it was 0.67%; in experiment [6] it was -2.27%. The inhibition in experiment [7] was -0.34%; in experiment [8] it was 0.27%; in experiment [9], -2.23%; in [10], 0.77%; in experiment [11], -0.3%; in experiment [12] it was -1.82%. Moreover, the inhibition in experiment [13] is 3.39%; in experiment [14], 5.33%; in [15] it was 5.03%; in experiment [16] it was -3.09%; in experiment [17], -0.53%; in [18], -0.63%. In addition, the inhibition in experiment [19] is -0.88%; in experiment [20], -1.56%.
